# High-throughput results as filed in PubChem BioAssay.
# In the library only some 9.5% were active in any assay of this set; here they are far more common.
# Tau fluor counter: counter-screen for tau fibril formation inhibitors; tau K18 P301L Alexa594 fluorescence, heparin fibrillization; AID 1463; Potency, µM (series often up to 57.7 µM), inactives show top-dose activity change, negative = decrease; actives 0.93% (n = 280,000); also: nearly all actives have a fitted effect of over 55% in size
#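 Human K18 P301L tau (15 uM unlabeled plus 0.24 uM Alexa 594-labeled, final) in 100 mM sodium acetate pH 7 was mixed with compound and 20 uM heparin and incubated 6 hr at 37 C.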
# ALDH1A1 inh: inhibitors of human aldehyde dehydrogenase 1A1; Potency, µM (doses to about 75.3 µM), for the others: at the highest dose activity, negative = inhibition, actives largely listed as inhibitors; P00352; Purified ALDH1A1, NADH fluorescence, propionaldehyde substrate; actives 7.3% (n = 220,000); active = well fitted inhibition curve with a large enough effect, not every such curve was filed as active; inconclusive = small, poorly fitted or top-dose-only effect, or another doubt; inactive = no such curve, though single readings can be large or run the other way;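 also: plate controls were no enzyme wells and a reference inhibitor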
# Tau ThT inhib: blocks human tau fibril formation measured by thioflavin T. Potency, µM (highest dose often 57.4 µM), for the others: at the top dose activity, negative = inhibition, actives largely listed as inhibitors. P10636. recombinant tau K18 P301L, heparin-induced fibrillization, ThT fluorescence. actives 2.1% (n = 270,000). AID 1460; also: nearly all actives have a fitted effect of over 55% in size
# Target sequence (P10636 561-689 P618L limits assumed): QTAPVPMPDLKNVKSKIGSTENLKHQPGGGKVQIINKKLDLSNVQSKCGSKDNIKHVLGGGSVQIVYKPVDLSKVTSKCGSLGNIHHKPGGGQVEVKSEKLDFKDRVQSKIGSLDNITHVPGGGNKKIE
#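 Fibril formation assay: tau K18 P301L at 15 uM with trace Alexa 594 label, heparin inducer 20 uM, pH 7 sodium acetate buffer, 37 C for 6 hr; endpoint ThT signal.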
# HPGD inh: inhibitors of human 15-hydroxyprostaglandin dehydrogenase (HPGD); actives 4.3% (n = 150,000); Potency, µM, inactives show at the highest dose activity change, negative = inhibition, most hits filed as inhibitors; AID 894; P15428; purified HPGD, NADH fluorescence kinetic, PGE2 substrate; active = well fitted inhibition curve with a large enough effect, not every such curve was filed as active; inconclusive = small, poorly fitted or top-dose-only effect, or another doubt; inactive = no such curve, though single readings can be large or run the other way
# Target sequence (P15428 whole entry, looked up): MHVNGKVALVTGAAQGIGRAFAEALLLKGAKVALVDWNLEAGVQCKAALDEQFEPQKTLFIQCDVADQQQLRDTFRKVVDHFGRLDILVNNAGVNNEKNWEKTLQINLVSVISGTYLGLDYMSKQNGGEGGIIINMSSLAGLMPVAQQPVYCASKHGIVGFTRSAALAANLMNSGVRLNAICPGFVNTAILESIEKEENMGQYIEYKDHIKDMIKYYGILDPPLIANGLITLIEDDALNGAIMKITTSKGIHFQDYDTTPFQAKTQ
#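 20 nM HPGD preincubated 15 min at room temperature with compound in 50 mM Tris-HCl pH 8, 0.01% Tween 20. Started with 1 mM NAD+ and 30 uM prostaglandin E2; NADH fluorescence (360/450 nm) read 5 times over 30-s intervals, last minus first.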
# Tau FP inhib: inhibitors of human tau fibril formation; Potency, µM (series often up to 57.7 µM), for inactives: at the top dose activity, negative = inhibition, most hits filed as inhibitors; P10636; K18 P301L tau heparin fibrillization, Alexa594 FP, 6 h; AID 1468; actives 0.39% (n = 280,000); also: nearly all actives have a fitted effect of over 55% in size
#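 Quantitative HTS format: compounds meet 15 uM recombinant K18 P301L tau and Alexa 594-tau tracer in 100 mM sodium acetate pH 7; 20 uM heparin triggers fibrillization at 37 C over 6 hr; FP gives the signal.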
# NPSR antagonist: neuropeptide S receptor (human) antagonism, cAMP; Q6W5P4; CHO-NPSR cells, cAMP TR-FRET, antagonist mode; Potency, µM (doses to about 38.3 µM), for the others: top-dose activity change, negative = inhibition, most hits filed as inhibitors; actives 1% (n = 220,000); AID 1461; also: nearly all actives have a fitted effect of over 50% in size
# The depositor's hits bear a star; ? = inconclusive; / = no result shown; [ ] = dose if it differs, or a comment. Unless noted, calls follow the shape of the dose curve; as a rule, active = well fitted curve in the direction sought with a large enough effect; inconclusive = small, poorly fitted or top-dose-only effect, or another doubt; inactive = no such curve, though single readings can be large; an effect the other way counts as inactive or inconclusive. Unless noted, % is scaled to controls: 0 for no effect and ±100 for the full control effect; potency is read from the fitted curve at half-maximal effect.
SMILES,Tau fluor counter,ALDH1A1 inh,Tau ThT inhib,HPGD inh,Tau FP inhib,NPSR antagonist
CC(C)(C)NC(=S)NNC(=O)c1cccc(Br)c1,-14%,11µM*,-14%,/,6%,-36%
CCOC(=O)N1CCN(C(=O)C(=O)NN)CC1,3%,13µM*,-2%,/,0%,-3%
CCC(Cc1ccccc1)NC(=O)CN1C(=O)COc2ccc(S(=O)(=O)N3CCCCCC3)cc21 (stereo unspecified),-12%,/,-4%,/,-3%,/
COc1cc(/C=C(\NC(C)=O)C(=O)Nc2cccc(O)c2)ccc1OC(C)=O,-14%,0.089µM*,?,-13%,6%,11%
NNc1nc2c(F)cccc2s1,18µM*[quencher],?,16µM*,-13%,?,-1%
Cc1ccc(C)c(N(CC(=O)NCCSCc2ccco2)S(C)(=O)=O)c1,-10%,3.5µM*,?,-14%,?,?
COC(=O)CCS(=O)(=O)c1nc(-c2ccccc2)cc(C(F)(F)F)n1,6%,3%,4%,28µM*,-6%,10µM*
CC/C(=N/Nc1cccc(Cl)c1)c1cnnc(SC)n1,-7%,10%,?,-4%,-8%,-6%
COC(=O)c1n[nH]c2ccccc12,6%,2%,5%,-13%,8%,7%[46.1 µM]
Cc1ccc(C)c(CN2C(=O)C(=O)c3ccccc32)c1,-1%,/,-16%,/,1%,/
O=C(CSc1nnc(Nc2ccccc2F)s1)Nc1cccc(S(=O)(=O)N2CCCCC2)c1,?,22µM*,-5%,-10%,?,-34%
CN(Cc1ccccc1)S(=O)(=O)c1cc(Br)cc2c1N(C(=O)C1CC1)CC2,-25%,/,-6%,/,-2%,/
O=C(CSCc1ccccc1)NCc1ccc2c(c1)OCO2,-14%,?,-18%,20µM*,?,-14%[46.1 µM]
O=c1cc(-c2ccccc2)oc2cc(O[C@@H]3O[C@H](CO)[C@@H](O)[C@H](O)[C@H]3O)c(O)c(O)c12,-30%,?,?,11µM*,0%,/
O=C(NCc1ccccc1)NC1CC2CCC(C1)N2Cc1ccco1 (stereo unspecified),6%,3%,8%,-2%,-8%,-11%[46.1 µM]
COc1ccc(NC(=O)c2cnc(C)cn2)cc1-n1cnnn1,5%,4%,-7%,-10%,1%,-6%[46.1 µM]
O=S(=O)(c1ccc(Cl)cc1)N1c2ccccc2Oc2nc3ccccc3nc21,-28%,25µM*,-3%,-13%,-3%,-14%[46.1 µM]
C=CCN1C(=O)CSc2ccc(C(=O)NCc3cccs3)cc21,-1%,8.9µM*,0%,/,8%,-7%
CCC(CC)C(=O)Nc1nnc(-c2cccs2)s1,-6%,?,-4%,?,-2%,-14%[46.1 µM]
CCN1CCN(CC(=O)NC2CCCCC2)C(=O)C1=O,2%,8%,-2%,-6%,2%,-5%[46.1 µM]
CSc1nc(-c2ccco2)cc(-c2ccccc2)c1C#N,-22%,?,-6%,?,-13%,-4%[46.1 µM]
Cc1[nH]c2c(C)cccc2c1CCNC(=O)c1cc2ccccc2oc1=O,?,/,-18%,/,-5%,/
Fc1ccc(C2NC(=S)NC3=C2N2CCC3CC2)cc1 (stereo unspecified),-4%,14µM*,-9%,-5%,0%,9%[46.1 µM]
CC(NC(=S)Nc1ccc([N+](=O)[O-])cc1)c1ccncc1 (stereo unspecified),-27%,20µM*,-16%,/,-5%,-17%
Cc1ccc(SCc2[nH]nc3c2C2(CCSCC2)C(C#N)=C(N)O3)cc1,-22%,10µM*,-7%,-14%,1%,-12%[46.1 µM]
SMILES,Tau fluor counter,ALDH1A1 inh,Tau ThT inhib,HPGD inh,Tau FP inhib,NPSR antagonist
Cc1cccc(C)c1NC(=O)CN1C(=O)S/C(=C\c2cccn2-c2cccc(C(=O)O)c2)C1=O,-13%,4%,-12%,-22%,-4%,-3%[46.1 µM]
COc1ccc(CNC(=O)C(C)N2Cc3ccccc3C2=O)cc1 (stereo unspecified),-5%,/,-3%,/,-7%,/
O=C1CCCC/C1=C/NCc1ccc(F)cc1,-10%,?,-9%,/,-3%,16%
C=CCn1sc(N)c(C(=O)OCC)c1=S,-12%,5%,-7%,-6%,7%,-19%[46.1 µM]
Cc1nc(NC(=O)c2ccccc2)sc1-c1csc(Nc2ccc(Cl)cc2Cl)n1,?,?,?,?,7%,-13%[46.1 µM]
CCCCC1=CC2=C(c3ccco3)C(=O)C(C)(OC(=O)c3ccc(OC)cc3)C(=O)C2=CN1CCc1ccccn1 (stereo unspecified),0%[11.6 µM],?,?,-4%,-4%[11.6 µM],-30%
COc1cccc(-n2nnc3c(=O)n(CC(=O)N4CCCc5ccccc54)cnc32)c1,-22%,?,-9%,22µM*,-5%,-22%[46.1 µM]
CC(=O)c1cccc(NC(=O)C(OC(=O)c2ccccc2NS(=O)(=O)c2cccs2)c2ccccc2)c1 (stereo unspecified),?,?,13%,-14%,18µM*,-12%
Cc1csc(C2=C(O)CN(c3ccc4c(c3)OCCOCCOCCOCCO4)C2=N)n1,4%,10%,1%,-6%,4%,-24%[46.1 µM]
CCC(=O)NC(Nc1nc(C)cs1)(C(=O)OC)C(F)(F)F (stereo unspecified),-5%,13%,-7%,0%,-5%,12%
Cc1cc(NCCc2ccccc2F)n2ncnc2n1,0%,?,-2%,/,3%,9%
O=C(/C(=C\c1ccccc1)c1nc2ccccc2[nH]1)c1ccc(Cl)cc1,-24%,12%,22µM*,-8%,?,10µM*
N#C/C(=C\c1cccc(Cl)c1)C(=O)c1ccccc1,-18%,0.71µM*,-11%,/,-1%,-7%
O=C(COC(=O)Cc1cn2ccsc2n1)NC12CC3CC(CC(C3)C1)C2,1%,-6%,2%,0%,4%,-5%[46.1 µM]
COC(=O)c1n[nH]n(-c2cc(Cl)cc(Cl)c2)c1=O,-6%,10µM*,0%,/,-4%,-29%
COc1ccc(/C=N/NC(=O)c2cccc(NC(=O)c3ccccc3Cl)c2)c(OC)c1,-6%,?,2%,/,-15%,-1%
CC(=O)Oc1c(/C=C(\C#N)C(N)=O)[nH]c2ccccc12,-6%,-2%,-5%,?,-3%,-34%
CCOC(=O)OCC1OC(C#Cc2ccc(C)cc2C)C=CC1OC(=O)OCC (stereo unspecified),-13%[11.6 µM],-8%[13.5 µM],-10%[11.5 µM],/,1%[11.6 µM],/
CCOc1ccc(S(=O)(=O)NCCc2c(C)[nH]c3c(Cl)cccc23)cc1C,10µM*[quencher],/,-16%,/,7%,/
COc1cc(OC)cc(-c2nnc(SCc3cccc(C(=O)O)c3)o2)c1,-10%,-13%,-12%,11µM*,-9%,?
CC1(OC(=O)c2ccc(Cl)nc2)C(=O)C=c2cc(-c3ccsc3)ncc2=C1OC(=O)C1CCCC1 (stereo unspecified),0%[11.6 µM],7%[13.5 µM],4%[11.5 µM],-8%,-6%[11.6 µM],/
